Records with an inconclusive call do not appear. For some assays here: Measured potencies and affinities stand elsewhere. Calls of active or inactive are those of the source. Unless noted, how the calls were made is not given here.
Columns and labels:
[1] = compounds altering circadian rhythm period length – cell-based, LOPAC library, luminescence reporter (AID 2774); settings: circadian reporter cells, at 7 µM, actives lie on both sides;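 further: values are relative to mean of DMSO wells on each plate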
[2] = test system: Hepatitis C virus NS3 helicase; experiment: blockers of NS3h binding to ssDNA – biochemical, fluorescence polarization, LOPAC1280 library, primary screen (AID 687035; in the data active means inhibition above about 37%); settings: Purified HCV NS3 helicase, Cy5-dT15 ssDNA binding fluorescence polarization; stronger effect = higher value; concentration not given here
[3] = compounds altering Cy5-DNA-NS3h complex signal – biochemical, LOPAC1280, artefact control for HCV NS3 helicase inhibitor project (AID 687037); settings: Cy5-DNA-NS3h complex fluorescence interference counterscreen
[4] = test system: Aerobactin synthetase IucA (Klebsiella pneumoniae, hypervirulent); experiment: biochemical IucA inhibition screen of LOPAC library by absorbance (AID 1346212); settings: IucA enzyme assay, absorbance (OD) readout; stronger effect = lower value;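 tested at 8 µM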;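 further: 100% = no compound wells and 0% = no enzyme wells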
[5] = blockers of cellular phospholipid synthesis – cell-based, LOPAC library, screen 4, primary screen (AID 1347384); settings: animal cells, phospholipid biosynthesis inhibition screen; at 10 µM
[6] = target: ATP-dependent translocase ABCB1 (Homo sapiens) (UniProt P08183); experiment: P-glycoprotein substrate transport blockade – cell-based (AID 377; in the data active means fluorescence slope change above about 50%); settings: MDR1-expressing cells, fluorescent substrate accumulation slope; stronger effect = higher value; concentration not given here
[7] = blockers of polyQ-driven CASP3 activation – cell-based (AID 1583); settings: polyglutamine-induced caspase-3 activation, cell assay; stronger effect = higher value;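 tested at 10 µM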
[8] = restoration of touch response, mutant HTT neurons – whole organism, C. elegans mechanosensory neurons, N-terminal huntingtin (AID 1599); settings: C. elegans polyQ-huntingtin mechanosensory neurons, stronger effect = higher value
[9] = glutamate transport activators, MN-1 cells, MN-1 cell line (AID 1612); settings: MN-1 motor neuron cells, stronger effect = higher value;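 further: tested at 1 µM final; 0% = mean of DMSO vehicle wells on each plate; positive means more glutamate uptake than control and negative means less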
[10] = GFP-Q80 aggregate reduction, neuronal-like cells, cell-based, NGF-treated PC12, GFPQ80 (AID 1614); settings: PC12 NGF-treated GFP-polyQ80 inclusion reduction;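 further: lower means fewer inclusions and 0 means no inclusions at all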
[11] = 75Q-TubH aggregate inhibition, S. cerevisiae, yeast (AID 1616); settings: S. cerevisiae 75Q-TubH polyglutamine aggregation suppression; stronger effect = higher value
[12] = compounds altering viability of human ES cells (AID 493140); settings: human embryonic stem cell survival screen; stronger effect = higher value;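 further: cells exposed to compounds for four days before counting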
[13] = modulation of C. elegans fzo-1 (AID 1259413);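 further: fzo-1 mutant C. elegans worms in liquid wells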; settings: C. elegans fzo-1 modulator screen, mean read-out; stronger effect = higher value
F380Y = experiment: BK channel mutant inhibitors and activators – cell-based, U2OS BacMam, thallium flux, beta subunits, selectivity assay, profiling panel (AID 1259406;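 active means thallium flux through the channel raised or lowered by more than 3 SD from vehicle-only wells, actives on both sides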;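 further: initial slope of Thallos dye fluorescence rise after thallium is added; log ratio against the mean of 0.3% DMSO vehicle wells on the same plate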); settings: U2OS BacMam BK variants, at 30 µM
F380Y/beta1 = experiment: as above; settings: U2OS BacMam BK variants, at 30 µM
F380Y/beta2Delta = experiment: as above; settings: U2OS BacMam BK variants, at 30 µM
R275C = experiment: as above; settings: U2OS BacMam BK variants, at 30 µM
R275C/beta1 = experiment: as above; settings: U2OS BacMam BK variants, at 30 µM
R275C/beta2Delta = experiment: as above; settings: U2OS BacMam BK variants, at 30 µM
R275C/Slo1WT/beta2 = experiment: as above; settings: U2OS BacMam BK variants, at 30 µM

ATP-dependent translocase ABCB1 (Homo sapiens), sequence (P08183 whole entry, looked up): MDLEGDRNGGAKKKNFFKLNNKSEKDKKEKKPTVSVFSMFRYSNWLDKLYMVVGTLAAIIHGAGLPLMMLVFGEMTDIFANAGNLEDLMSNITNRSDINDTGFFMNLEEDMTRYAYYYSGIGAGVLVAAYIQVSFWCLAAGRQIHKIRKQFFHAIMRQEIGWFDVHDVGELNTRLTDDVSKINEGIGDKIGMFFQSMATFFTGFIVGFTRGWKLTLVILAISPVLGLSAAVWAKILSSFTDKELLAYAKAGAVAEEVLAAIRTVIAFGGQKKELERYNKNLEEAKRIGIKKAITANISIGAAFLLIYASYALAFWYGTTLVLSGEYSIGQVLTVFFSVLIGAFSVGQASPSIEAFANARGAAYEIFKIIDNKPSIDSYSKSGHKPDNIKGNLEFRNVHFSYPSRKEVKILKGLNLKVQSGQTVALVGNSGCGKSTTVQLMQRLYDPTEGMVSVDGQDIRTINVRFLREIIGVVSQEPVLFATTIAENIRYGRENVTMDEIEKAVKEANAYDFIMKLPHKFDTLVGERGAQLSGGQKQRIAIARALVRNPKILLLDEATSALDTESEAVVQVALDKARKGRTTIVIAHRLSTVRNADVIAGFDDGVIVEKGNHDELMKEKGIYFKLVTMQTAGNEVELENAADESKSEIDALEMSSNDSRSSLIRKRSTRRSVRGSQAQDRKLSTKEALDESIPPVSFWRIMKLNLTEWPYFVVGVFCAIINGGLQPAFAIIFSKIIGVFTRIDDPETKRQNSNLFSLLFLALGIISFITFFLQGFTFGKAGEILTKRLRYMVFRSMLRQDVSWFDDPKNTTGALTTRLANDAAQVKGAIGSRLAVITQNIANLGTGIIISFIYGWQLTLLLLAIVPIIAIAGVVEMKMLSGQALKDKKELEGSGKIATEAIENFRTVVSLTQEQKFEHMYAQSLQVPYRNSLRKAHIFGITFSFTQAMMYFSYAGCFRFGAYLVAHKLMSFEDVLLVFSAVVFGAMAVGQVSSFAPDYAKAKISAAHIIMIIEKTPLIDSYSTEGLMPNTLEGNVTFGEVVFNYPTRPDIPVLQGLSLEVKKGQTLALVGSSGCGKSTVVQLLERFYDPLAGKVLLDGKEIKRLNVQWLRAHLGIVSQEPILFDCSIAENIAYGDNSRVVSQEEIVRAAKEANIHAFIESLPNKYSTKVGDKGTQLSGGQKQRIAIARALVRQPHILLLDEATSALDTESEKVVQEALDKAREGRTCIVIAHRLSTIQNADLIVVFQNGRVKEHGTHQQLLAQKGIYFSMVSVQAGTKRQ

SMILES	period change [1]	inhibition [2]	fluorescence ratio (interference) [3]	remaining activity [4]	outcome [5]	fluorescence slope change [6]	inhibition [7] [%]	rescue above control [8]	glutamate uptake change [9] [%]	inclusion score [10]	aggregation suppression score [11]	survival [12]	mean signal [13]	log fold change Tl+ flux (F380Y)	log fold change Tl+ flux (F380Y/beta1)	log fold change Tl+ flux (F380Y/beta2Delta)	log fold change Tl+ flux (R275C)	log fold change Tl+ flux (R275C/beta1)	log fold change Tl+ flux (R275C/beta2Delta)	log fold change Tl+ flux (R275C/Slo1WT/beta2)
CCC1(C2=NCCN2)Cc2ccccc2O1 (stereo not drawn)	0.07 h (inactive)	-1% (inactive)	1 (inactive)	82.2% (inactive)	inactive															
O=C(O)c1nn(Cc2ccc(Cl)cc2Cl)c2ccccc12	-0.065 h (inactive)	-4% (inactive)	1 (inactive)	110% (inactive)	inactive															
CN(C)[C@@H]1C(=O)C(C(N)=O)=C(O)[C@@]2(O)C(=O)C3=C(O)c4c(O)cccc4[C@@](C)(O)[C@H]3C[C@@H]12						76.3% (active)	61.6	-1.89	10.7	0	0.769	22.6 (inactive)	244 (inactive)							
CCC1(c2ccc(N)cc2)CCC(=O)NC1=O (stereo not drawn)	0.015 h (inactive)	-3% (inactive)	1 (inactive)		inactive		22.4	12.8	15.1	2	1.06	19.8 (inactive)	262 (inactive)	0.023 (inactive)	-0.0309 (inactive)	-0.00163 (inactive)	0.0191 (inactive)	-0.00575 (inactive)	-0.0116 (inactive)	0.0134 (inactive)
CN(C)[C@@H]1C(=O)C(C(N)=O)=C(O)[C@@]2(O)C(=O)C3=C(O)c4c(O)cccc4[C@@](C)(O)[C@H]3[C@H](O)[C@@H]12						60.8% (active)	-0.04	-1.64	-6.56	1	0.502	14.3 (inactive)	260 (inactive)	0.018 (inactive)	0.0522 (inactive)	-0.0529 (inactive)	-0.057 (inactive)	0.0468 (inactive)	-0.0649 (inactive)	-0.0058 (inactive)
Clc1ccc(CO/N=C(\Cn2ccnc2)c2ccc(Cl)cc2Cl)c(Cl)c1													187 (inactive)							
CN1C(=O)CCS(=O)(=O)C1c1ccc(Cl)cc1 (stereo not drawn)	0.08 h (inactive)	0% (inactive)	1 (inactive)	93.8% (inactive)	inactive	29.1% (inactive)	11.3	10	3.58	2	1.17	8 (inactive)								
NCC(O)c1ccc(O)cc1 (stereo not drawn)	-0.025 h (inactive)	-4% (inactive)	1 (inactive)		inactive		-11.8	-6.97	-13.3	2	0.97	5.08 (inactive)								
CCCC(C)(COC(N)=O)COC(=O)NC(C)C (stereo not drawn)	0.065 h (inactive)	-1% (inactive)	1 (inactive)	106% (inactive)		52.8% (active)	17.5	0.33	3.53	2	1.4	11.2 (inactive)	258 (inactive)	0.0133 (inactive)	0.0587 (inactive)	-0.0375 (inactive)	0.0157 (inactive)	0.044 (inactive)	0.0245 (inactive)	0.0148 (inactive)
O=C(CCCN1CCC2(CC1)C(=O)NCN2c1ccccc1)c1ccc(F)cc1	0.035 h (inactive)		1 (inactive)	121% (inactive)	inactive	202% (active)	-14.9	4.9	-22.8	2	1.1	7.92 (inactive)								
O=C(O)CCCc1ccc(N(CCCl)CCCl)cc1	-0.09 h (inactive)	-3% (inactive)	1 (inactive)	115% (inactive)			25.6	-3.71	-0.49		0.0151	4.5 (inactive)	236 (inactive)	-0.0169 (inactive)	0.0024 (inactive)	0.0059 (inactive)	-0.0229 (inactive)	-0.022 (inactive)	0.041 (inactive)	0.0346 (inactive)
O=c1[nH]c2ccccc2n1C1CCN(CCCC(c2ccc(F)cc2)c2ccc(F)cc2)CC1	0.045 h (inactive)	-3% (inactive)	1 (inactive)	122% (inactive)	inactive	147% (active)	13.8	6.31	15.9		1.1	4.67 (inactive)								
c1ccc2nc(N3CCNCC3)ccc2c1	-0.04 h (inactive)			114% (inactive)		25.1% (inactive)	-24.6	-5.3	-14.6	2	1.33	8.75 (inactive)								
C[C@@H]1C[C@@H]([C@H](O)CC2CC(=O)NC(=O)C2)C(=O)[C@@H](C)C1						14.9% (inactive)	22.7	-0.63	-43.8		0.0281	0.417 (inactive)								
C=C(C)[C@H]1Cc2c(ccc3c2O[C@@H]2COc4cc(OC)c(OC)cc4[C@@H]2C3=O)O1	-1.31 h (inactive)	-1% (inactive)	1 (inactive)	78.1% (inactive)	inactive	63.7% (active)	5.88	0	-44.7	2	0.895									
